Among the data in PubChem BioAssay are composite z-score values, retold here.

The subject of the experiment is XIP peptide (Xip251-270). The experiment in a line: compounds binding XIP fragment 251-270 – biochemical, small-molecule microarray, fluorescence 635/667 nm, 0.5 µg/mL protein, primary screen (AID 1183). The note with it: fluorescence 635 nm, higher = more signal.
For `CO[C@@H]1C=CCC(=O)N[C@@H](C)C(=O)OC[C@@H](OC)[C@H](C)C=CCC(=O)OC[C@H]1C`, the composite z-score amounted to 0.744.

In the case of `CC(CCN1CCCc2nc(C)c(C)cc21)=NO[C@H](C)c1cn([C@H](CO)Cc2ccccc2)nn1`, the composite z-score was determined as 0.532.

Take `COc1ccc(COC(=O)NN=C2C[C@@H](O)[C@@H](O)[C@@H]3[C@@H]4C(=O)N([C@@H](C)c5ccccc5)C(=O)[C@@H]4CC[C@H]23)cc1`: the composite z-score is -0.273.

Consider `O=C1C2=CC[C@H]3C(=O)N(C[C@@H]4CCCO4)C(=O)[C@H]3[C@H]2[C@H](O)[C@@H]2O[C@H]12`, for which the composite z-score turned out to be 0.39.

Regarding `CON(C)C(=O)c1nnc2c(n1)[nH]c1ccccc12`, the composite z-score was 0.755.

As to `C[C@@H](c1ccccc1)N1C(=O)[C@H]2[C@H]3[C@H](O)[C@H](O)CC(=NOC[C@@H](O)COCc4ccco4)[C@H]3CC[C@H]2C1=O`, the composite z-score came out at 0.316.

For `COC(OC)[C@@H](C)[C@H](OC)[C@@H](C)[C@H](OC)c1ccccc1`, the composite z-score was -0.0245.

Take `COC(=O)[C@H](C)NC(=O)CCC1CC(OC(=O)NCCc2ccc(F)cc2)CC2(CCCC(COC(=O)NCCc3ccccc3OC)O2)O1` (stereo partly specified): the composite z-score worked out at 0.341.

For `COc1ccc(O[C@H]2C=C[C@@H](c3ccccc3)O[C@@H]2COC(=O)CCC(C)=NOC[C@@H](O)COCc2ccco2)cc1`, the composite z-score was -0.448.

As to `C[C@]12CCC3c4ccc(OCC5CO5)cc4CCC3C1CC[C@@H]2O` (stereo partly specified), the composite z-score turned out to be 0.0249.

Take `C[C@@H](c1ccccc1)N1C(=O)[C@H]2[C@H]3[C@H](O)[C@H](O)CC(=NOCc4ccccc4)[C@@H]3CC[C@H]2C1=O`: the composite z-score turned out to be 0.169.

As to `O=C1[C@H]2[C@H]3[C@H](O)[C@H](O)CC(=NO[C@@H]4O[C@H](CO)[C@@H](O)[C@H](O)[C@H]4O)[C@@H]3CC[C@H]2C(=O)N1c1cccc(Oc2ccccc2)c1`, the composite z-score is 0.519.

In the case of `COc1ccc(O[C@H]2C=C[C@@H](c3ccccc3)O[C@@H]2CON=C2c3cc(OC)ccc3O[C@H](c3cccc(OC)c3)[C@H]2O)cc1`, the composite z-score was -0.338.

As for `C=CC[C@@H]1C=C[C@H](ON=C(C)CCN2CCCCc3nc(C)c(C)cc32)[C@@H](CO)O1`, the composite z-score was 0.143.

Regarding `COc1ccc(-c2cnnc(CCCn3ccnc3-c3ccccc3)n2)cc1`, the composite z-score was determined as 0.492.

As for `CCOC(=O)[C@H](CC(C)C)NC(=O)CCC1CC(OC(=O)NCc2ccc3c(c2)OCO3)CC2(CCCC(COC(=O)NCCOC)O2)O1` (stereo partly specified), the composite z-score came to 0.0552.

As to `CCCCOC(OCCCC)C(O)CSc1ccc2ccccc2c1` (stereo unspecified), the composite z-score came out at 0.198.

Regarding `CC(=O)OC[C@H]1O[C@H](CC=NO[C@H](C)c2cn([C@@H]3COC[C@H]3O)nn2)C=C[C@@H]1OC(C)=O`, the composite z-score is 0.644.

On to `CO[C@@H]1COC(=O)[C@@H]2CCCN2C(=O)[C@@H](C)COC(=O)CCC[C@H]1C`, for which the composite z-score is 0.143.

Take `COc1ccc(COC(=O)NN=C2C[C@@H](O)[C@@H](O)[C@@H]3[C@@H]4C(=O)N(C[C@@H]5CCCO5)C(=O)[C@@H]4CC[C@@H]23)cc1`: the composite z-score was determined as 0.744.

Consider `CC(=O)OC[C@H]1O[C@H](CC=NOC(C)CN2CCCCc3nc(C)c(C)cc32)C=C[C@@H]1OC(C)=O` (stereo partly specified), for which the composite z-score was found to be 0.646.

Turning to `CCN1C(=O)[C@H]2[C@H]3[C@H](O)[C@H](O)CC(=NOC(C)CN4CCCc5nc(C)c(C)cc54)[C@@H]3CC[C@H]2C1=O` (stereo partly specified), the composite z-score is 0.148.

For the molecule `CC(=O)OC[C@H]1O[C@H](CC=NOC[C@@H](O)COCc2ccco2)C=C[C@@H]1OC(C)=O`, the composite z-score is 0.479.

Regarding `CCN1C(=O)[C@H]2[C@H]3[C@H](O)[C@H](O)CC(=NNC(=O)OCc4ccccc4)[C@H]3CC[C@H]2C1=O`, the composite z-score is 0.129.

As for `COC(=O)[C@H](C)NC(=O)CCC1CC(OC(=O)NCc2cccc3ccccc23)CC2(CCCC(COC(=O)NCCOc3ccccc3)O2)O1` (stereo partly specified), the composite z-score came to 0.345.

For the molecule `COc1ccc(OC[C@H]2CN3[C@@H](CC[C@@H](C)[C@@H]3c3ccc(Br)cc3)C(=O)O2)cc1`, the composite z-score came out at 0.61.

Consider `CCOC(=O)[C@H](Cc1ccccc1)NC(=O)CCC1CC(OC(=O)NCc2ccc3c(c2)OCO3)CC2(CCCC(COC(=O)NCCc3ccc(Cl)cc3)O2)O1` (stereo partly specified), for which the composite z-score was found to be 0.563.

Regarding `O=C1[C@H]2CCn3c(=O)n(Cc4cc5c(cc4Cl)OCO5)c(=O)n3[C@H]2[C@H](O)[C@@H]2O[C@H]12`, the composite z-score is 0.639.

Regarding `COC(=O)CC=C1c2ccccc2[C@H](OC)[C@H]1C`, the composite z-score was -0.302.

For the molecule `CC(C)CON=C1C[C@@H](O)[C@@H](O)[C@@H]2[C@@H]3C(=O)N(Cc4ccc5c(c4)OCO5)C(=O)[C@@H]3CC[C@@H]12`, the composite z-score is -0.266.

As to `C=CC[C@@H]1C=C[C@H](ON=CC[C@@H]2C=C[C@H](OC(C)=O)[C@@H](COC(C)=O)O2)[C@@H](CO)O1`, the composite z-score came to 0.749.

Consider `CC(=O)OC[C@H]1O[C@H](CCON=C(C)C)C=C[C@@H]1OC(C)=O`, for which the composite z-score turned out to be 0.0795.

Regarding `CO[C@@H]1COC(=O)[C@H](COCc2ccccc2)NC(=O)CC=C[C@@H](C)[C@H](OC)COC(=O)[C@@H](C)NC(=O)CC=C[C@H]1C`, the composite z-score was 0.261.

Consider `CC(C)[C@@H](OCc1ccccc1)[C@H](C)C=NO[C@H](C)c1cn([C@@H]2COC[C@H]2O)nn1`, for which the composite z-score is 0.0742.

Take `CCOC(=O)[C@H](Cc1ccccc1)NC(=O)CCC1CC(OC(=O)NCCc2ccc(F)cc2)CC2(CCCC(COC(=O)NCCC(C)C)O2)O1` (stereo partly specified): the composite z-score amounted to 0.657.

As to `CC(=O)OC[C@H]1O[C@@H](ON=C(C)CCC(=O)OC[C@H]2O[C@H](C#Cc3ccccc3)C=C[C@@H]2Oc2ccc(C)cc2)[C@H](OC(C)=O)[C@@H](OC(C)=O)[C@@H]1OC(C)=O`, the composite z-score was determined as 0.625.
